# Measured values published in PubChem BioAssay (NCI).
# This is part of a sample that, as a whole, favours compounds with a hit. Of some 83,000 tested, about 20% had one in any assay.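 Note: values are percent growth. 100 is the growth of untreated cells, values between 100 and 0 indicate rising inhibition; between -100 and 0 indicates cell death.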 A number with no mark means an inactive call. Activity calls are given as the source filed them. The calls were made as follows: active = growth percent below 10; inactive = the rest.
# Test system: HL-60(TB) leukemia
# Test: NCI-60 one-dose screen, 48 h (100 = growth as untreated, 0 = no growth, -100 = all killed)
# Conditions: 10 µM unless noted
row,Structure (SMILES),growth
1,CCOC(=O)C1=C(C)N=c2s/c(=C\c3cc(Cl)ccc3O)c(=O)n2C1c1ccc(OC)cc1 (stereo not given),98%
2,CN1C(=O)c2cc(Cl)nc3c(NC(=O)c4cccc(Cl)c4)c(Cl)c(NC(=O)c4cccc(Cl)c4)c1c23,-30.7% (active)
3,COC(=O)c1c(C)nc(C)c2c1C(=O)C(Br)=C(NCc1ccccc1)C2=O,-30.9% (active)
4,O=C(O)c1cn(C2CC2)c2cc(N3CCN(C(=O)Nc4nc(-c5ccc(Cl)cc5)cs4)CC3)c(F)cc2c1=O,-26.2% (active)
5,Cc1ccc(/C=C2\CNC/C(=C\c3ccc(C)cc3)C2=O)cc1,-29.1% (active)
6,N#CC1c2ccccc2C=CN1C(=O)N(c1ccccc1)c1ccccc1 (stereo not given),-8.07% (active)
7,CCN1C(=O)C2(Nc3ccccc3S2)c2cc(C)ccc21 (stereo not given),118%
8,O=C(c1ccccc1)N(C(=O)c1ccccc1)N1CCCC1,120%
9,CC1(C)C(N(O)C(=O)Nc2ccc(Cl)cc2)N(c2ccc(Cl)cc2)C(=O)N1CC(=O)N/N=C/C=C/c1ccc([N+](=O)[O-])o1 (stereo not given),-36% (active)
10,Cc1nc(N)sc1C(=O)NCCO,167%
11,O=C1/C(=C/c2ccccc2O)N=C2SCCCN12,108%
12,N#Cc1cccc(-c2ccc3c(c2)NC(=O)/C3=C\c2ccc[nH]2)c1,64.8%
13,O=C1c2cc3c(cc2-c2c1c1ccc(Cl)cc1c(=O)n2CCCN1CCOCC1)OCO3,16.7%
14,Cc1cc(C(C#N)c2ccc(Cl)cc2)c(Cl)cc1NC(=O)c1cc(I)cc(I)c1O (stereo not given),17.4%
15,CC(O)COc1ccc(-c2ccccc2)cc1 (stereo not given),102%
16,C=C[C@]1(C)C=C2C(=O)[C@@]3(O)OC[C@@]4(CCCC(C)(C)C43O)C2(O)C(O)C1 (stereo not given in full),-73.9% (active)
17,COc1cnc2c(c1)C(=O)c1c-2n(CCCN2CCOCC2)c(=O)c2cc(F)ccc12,-10.2% (active)
18,O=C(NCCCNC(=O)OCc1ccc2c(Br)cc(Br)c(O)c2n1)OCc1ccc2c(Br)cc(Br)c(O)c2n1,-25.4% (active)
19,C#Cc1cccc(NC(=O)Nc2ccccc2NC(=O)CCl)c1,16.8% [8.25 µM]
20,COC(=O)c1ccccc1N(C)C,87.6%

row,Structure (SMILES),growth
1,CC/C=C/C/C=C/C/C=C/C/C=C/C/C=C/C/C=C/CCC(=O)Nc1ccn([C@@H]2O[C@H](CO)[C@@H](O)C2(F)F)c(=O)n1,-16.1% (active)
2,CC(=O)Nc1c(Cl)cc(Cl)c2c1Cc1cc([N+](=O)[O-])ccc1-2,89.8%
3,CC1CCN(Cc2ccc(NC(=O)c3cc4ccc5cccnc5c4[nH]3)cc2)CC1,11.5%
4,CCOC(=O)c1cnn(-c2ccc(S(N)(=O)=O)cc2)c1N,92.9%
5,CCCCn1cnc2c(SCc3ccc([N+](=O)[O-])cc3)nc(N)nc21,-42.6% (active)
6,COc1ccccc1/C=C1\COc2ccc(-c3ccccc3)cc2C1=O,-47.8% (active)
7,NC(=O)N1CCOCC1,93.5%
8,COc1ccc(/C=N/NC(=O)CN2CCN(c3cc4c(cc3F)c(=O)c(C(=O)O)cn4C3CC3)CC2)cc1O,92%
9,COc1ccc(/C=N/NC(=O)COCC(=O)N/N=C/c2ccc(OC)cc2)cc1,102%
10,CNc1ccc(Nc2cccc(C)c2)c2c1C(=O)c1ccccc1C2=O,80.6%
11,O=S(Cc1ccccc1)/C(=C/NC(=S)Nc1ccccc1)c1ccccc1 (stereo not given),106%
12,O=C(NC1CCCC1)c1ccc(N2CCC(NCc3cccc(C(F)(F)F)c3)CC2)cc1,66.5%
13,CCOC(=O)c1ccc[nH]1,79.7%
14,O=c1[nH]c(N2CCC(Cc3ccccc3)CC2)nc2sc3c(c12)CCCC3,95.7%
15,C#CCOc1cccc(-c2ncnc3cc(NC(=O)CCl)ccc23)c1,-29.7% (active)
16,COc1cc(OC)c(Cl)cc1N,131%
17,C=C(C)[C@@H]1CC[C@]2(C(=O)Nc3ccccn3)CC[C@]3(C)[C@H](CC[C@@H]4[C@@]5(C)CCCNC(C)(C)[C@@H]5CC[C@]43C)[C@@H]12,-38.1% (active)
18,C=C1C(=O)O[C@@H]2C3C(=C(C)CC[C@@H]12)CC1O[C@]13C (stereo not given in full),77.6% [6.75 µM]
19,COc1ccc(-n2nc(C(=O)NCC(=O)O)nc2-c2ccccc2)cc1,96.3%
20,C#Cc1cccc(Nc2ncnc3cc4c(cc23)OCCOCCOCCO4)c1,88.1%
